# Results published in PubChem BioAssay AID504339 (National Center for Advancing Translational Sciences (NCATS), 2011).
# Values joined by “and” are separate entries in the source; they are usually repeats but may differ in a detail not shown here. Equal values may be shown once. Out of some 390,000 compounds screened, about 17,000 (4.4%) were called active. About 8% were inconclusive and are not listed. The call rests on the fitted dose curve; in most records, active means well fitted inhibition curve with a large enough effect; inconclusive means small, poorly fitted or top-dose-only effect; inactive means no such curve, though single readings can be large or run the other way. The entries come from a sample that favours actives as a whole. Entries that show only a call come without a potency. A structure can be active in one record and inactive in another.
# Target: Lysine-specific demethylase 4A (Homo sapiens) (UniProt O75164)
# Assay: qHTS Assay for Inhibitors of JMJD2A-Tudor Domain; further: nearly all actives have a fitted effect of over 50% in size
# Conditions: AlphaScreen JMJD2A-Tudor / H3K4me3 peptide binding; series mostly up to 114 µM
# Potency means the concentration at half of the fitted maximal effect.
# Sequence of Lysine-specific demethylase 4A (Homo sapiens) (O75164 whole entry, looked up, the tested form may be a part): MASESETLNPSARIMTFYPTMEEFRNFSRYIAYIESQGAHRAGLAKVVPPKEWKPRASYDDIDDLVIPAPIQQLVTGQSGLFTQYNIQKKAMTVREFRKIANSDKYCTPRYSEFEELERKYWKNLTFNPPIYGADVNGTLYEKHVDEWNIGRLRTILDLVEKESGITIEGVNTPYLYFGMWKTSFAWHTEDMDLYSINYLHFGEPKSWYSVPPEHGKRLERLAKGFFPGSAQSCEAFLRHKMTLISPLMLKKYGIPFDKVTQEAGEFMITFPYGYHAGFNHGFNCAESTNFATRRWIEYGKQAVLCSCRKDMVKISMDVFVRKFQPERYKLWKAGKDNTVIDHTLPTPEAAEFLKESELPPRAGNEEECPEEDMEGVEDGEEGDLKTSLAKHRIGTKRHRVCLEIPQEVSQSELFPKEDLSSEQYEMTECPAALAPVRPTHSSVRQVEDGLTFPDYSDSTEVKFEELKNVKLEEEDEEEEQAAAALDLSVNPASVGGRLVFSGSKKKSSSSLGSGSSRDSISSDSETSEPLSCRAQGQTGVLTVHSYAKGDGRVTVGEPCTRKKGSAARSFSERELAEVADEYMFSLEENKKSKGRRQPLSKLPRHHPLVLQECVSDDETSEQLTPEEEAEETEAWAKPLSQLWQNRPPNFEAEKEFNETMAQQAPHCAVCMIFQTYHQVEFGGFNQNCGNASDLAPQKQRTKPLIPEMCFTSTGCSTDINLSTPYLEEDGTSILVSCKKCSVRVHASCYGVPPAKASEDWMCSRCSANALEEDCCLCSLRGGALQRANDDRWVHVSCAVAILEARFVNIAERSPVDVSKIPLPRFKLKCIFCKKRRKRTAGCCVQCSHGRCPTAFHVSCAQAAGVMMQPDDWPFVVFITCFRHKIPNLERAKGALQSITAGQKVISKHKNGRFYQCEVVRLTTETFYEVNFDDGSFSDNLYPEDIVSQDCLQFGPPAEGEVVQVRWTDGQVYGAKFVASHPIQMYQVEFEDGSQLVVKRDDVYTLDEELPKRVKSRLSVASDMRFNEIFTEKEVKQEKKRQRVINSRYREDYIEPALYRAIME
SMILES,Potency,"activity change, negative = inhibition"
COc1ccccc1-c1cc(C(=O)N2CCCCC2)no1,inactive,
Cc1cc(N2C(=O)C(=O)/C(=C(/O)c3ccccc3)C2c2cccc(Br)c2)no1 (centres undefined),inactive,
CCn1c(CNS(=O)(=O)c2ccc(Cl)cc2)n[nH]c1=S,10 µM (active),
CN(c1ccc2nc3ccccc3c(=O)n2n1)C1CCCCC1,inactive,
O=C(N[C@@H](Cc1ccccc1)C(=O)OCc1ccccc1)c1nc[nH]c1C(=O)NC1CCNCC1,inactive,
Cc1ccc(NC(=O)Cn2cnc3nc4c(cc3c2=O)CCCC4)cc1Cl,inactive,
CCOC(=O)c1ccc(NC2=CC(c3ccc(OCC)cc3)N(c3ccc(C(=O)OCC)cc3)C2=O)cc1 (centres undefined),inactive,
COC(=O)C1=C(C)N(C(C)c2ccccc2)C(=O)/C1=C\c1ccco1 (centres undefined),25.1 µM (active),
CC(C)CCNC(=O)CSc1nc2ccccc2nc1Cc1ccc(Cl)cc1,inactive,
Cn1c(=O)c2c(n3c4ccccc4nc13)NC(=O)CC2c1cccc(Cl)c1 (centres undefined),inactive,
Cc1ccccc1C(=O)Nc1sc2c(c1C(=O)N1CCC(C)CC1)CCCC2,inactive,
COc1ccc(C(=O)NC(C)CCc2ccccc2)c(OC)c1 (centres undefined),inactive,
O=C1c2ccccc2C(=O)c2c1cccc2N1CCN(Cc2ccccc2)CC1,14.1 µM (active),
O=C(Nc1nc(-c2ccco2)c(-c2ccco2)s1)c1ccco1,50.1 µM (active),
COc1cccc(CNCc2ccc3c(c2)OCO3)c1,1.78 µM (active),
CC1=C(C(=O)Nc2ccccc2Cl)C(c2cccs2)n2ncnc2N1 (centres undefined),inactive,
Cc1ccc(S(=O)(=O)CC(=O)NC(C)c2ccccc2)cc1 (centres undefined),inactive,
CCOC(=O)c1ccc2[nH]c(C)c(CN3CCN(C)CC3)c(=O)c2c1,inactive,
COc1ccccc1C(=O)N(Cc1ccc(C)o1)C1CCS(=O)(=O)C1 (centres undefined),inactive,
O=C(N/N=C\c1cccc(Br)c1)c1ccccc1-n1cccc1,inactive,
COc1ccc(CNC(=O)Cc2coc3ccc(C(C)C)cc23)cc1,inactive,
COc1cccc(OCC(O)CNC(=O)c2oc3c(C)c(C)ccc3c2C)c1 (centres undefined),inactive,
Cc1ccc(OCCSc2nc(-c3cccs3)nc3cc(=O)[nH]n23)cc1Cl,inactive,
Oc1ccc(Cl)cc1C1C=C(c2ccc3c(c2)OCO3)NC(c2ccc(F)c(Br)c2)N1 (centres undefined),inactive,
COc1ccnc(Oc2ccccc2)c1-c1ncn[nH]1,inactive,

SMILES,Potency,"activity change, negative = inhibition"
O=c1[nH]n(-c2ccc([N+](=O)[O-])cc2)c(=O)c2ccccc12,39.8 µM (active),
Oc1c(CN2CCN(c3ccc(F)cc3)CC2)cc(Cl)c2cccnc12,25.1 µM (active),
CCCCNC(=O)Cn1c(SCc2cccc(Cl)c2)nc2ccncc21,,-1.54% [at 57.1 µM] (inactive)
COc1ccc2cc(CNc3ccc(OC)c(OC)c3)c(=O)n(CC(=O)Nc3ccccc3F)c2c1,inactive,
Cc1ccc(-c2ccc(/C=C(\C#N)C(N)=S)o2)c([N+](=O)[O-])c1,14.1 µM (active),
C#CCOCCOCCOCCNc1nc(N2CCN(C(=O)C([C@@H](C)CC)n3cc(C(N)COC(=O)C(F)(F)F)nn3)CC2)nc(N2CCN(C(=O)[C@H](CCCCN)n3cc(C(N)CC(C)C)nn3)CC2)n1 (some centres undefined),56.2 µM (active),
S=C(NCCc1ccccc1)NCc1ccccc1Cl,inactive,
O=C(Nc1nnc(-c2ccccc2)o1)c1cccc(S(=O)(=O)N2CCOCC2)c1,inactive,
Cc1ccc(Cl)cc1NC(=O)CSc1nccn1C,inactive,
Oc1ccc(N=Cc2sc3ccccc3c2Cl)cc1,50.1 µM (active),
CCOc1cc(C2C(C(=O)Nc3ccc(OC)cc3)=C(C)Nc3nc(SC)nn32)ccc1O (centres undefined),inactive,
COc1cc(CNCc2cccs2)cc(Br)c1OC,inactive,
Nc1ccc(C(=O)Nc2ccccc2N)cc1,inactive,
Cn1c2ccccc2c(=O)c2c(=O)n(Cc3ccco3)c(COc3ccccc3)nc21,44.7 µM (active),
COc1cccc(CC(=O)OCC(=O)NCc2ccc3c(c2)OCO3)c1,inactive,
Cc1nc2ccn(Cc3cccnc3)c(=O)c2cc1C(=O)N1CCN(c2ccccc2F)CC1,inactive,
COc1cc(NS(=O)(=O)c2ccc3ccccc3c2)c2ncccc2c1,inactive,
CO/N=C(\C(=O)N[C@@H]1C(=O)N2C(C(=O)O)=C(COC(C)=O)CS[C@H]12)c1csc(N)n1 (stereo in doubt),inactive and 79.4 µM (active) and 56.2 µM (active),
CC(C)OP(=O)(OC(C)C)C(Nc1ccccc1)c1cccc([N+](=O)[O-])c1 (centres undefined),inactive,
O=C(CN1CCCCCC1)Nc1ccc(Cl)cc1F,inactive,
Oc1c(C=Nc2cccc3nsnc23)ccc2ccccc12,89.1 µM (active),
Cc1ccc(C)n1-c1nnc(N2CCC(C(=O)NCc3ccccc3Cl)CC2)s1,inactive,
COc1ccc(CCNC(=O)Cn2c(=O)n(-c3ccccc3)c(=O)c3c(C)c(C)sc32)cc1OC,inactive,
Cc1ccc(Cc2nc3ccccc3nc2SCC(=O)Nc2cccc(C(F)(F)F)c2)cc1,inactive,
